The values that follow come from PubChem BioAssay (EPA / NIEHS).

SMILES strings stand for the structures. Values joined by “and” are separate entries in the source; they are usually repeats but may differ in a detail not shown here. Identical values can stand only once. Inconclusive results are not listed. A structure can be active in one record and inactive in another. Active and inactive are the calls of the source. Rule for the calls, unless noted: active = hit-call score of the fitted dose curve at least 0.9, where 1 is the maximum; inactive = score below 0.9.

Assay [1] in a line: ATG_NFI_CIS: Attagene CIS-FACTORIAL HepG2 Assay for human Nuclear Factor I (NFI) (AID 2282989). To be noted: HepG2 cis-regulatory reporter, NFI response element transcription; actives raise or lower the signal. An outline of the steps: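 Transfected HepG2 liver cells, exposed 24 h, supplied total RNA for oligo(dT) reverse transcription and reporter-specific PCR. Labelled, HpaI-cut fragments were sized by capillary electrophoresis; DMSO set the baseline for bidirectional fitting.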

The target of assay [2] is Myc proto-oncogene protein (Homo sapiens) (UniProt P01106). Kind of assay: ATG_Myc_CIS: Attagene CIS-FACTORIAL HepG2 Assay for human Myelocytomatosis (Myc) Proto-Oncogene Transcription Factor (AID 2282990). The settings on record: HepG2, Attagene cis-reporter transcription factor activity; actives raise or lower the signal. In short, it runs like this:
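HepG2, transient MRTU transfection (cis promoters, endogenous TFs); 24 h dosing; TriZol RNA → oligo(dT) RT → PCR → 6-FAM primer extension → HpaI cut → CE. Bidirectional fit vs DMSO.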

Assay [3] is described as follows: ATG_NRF2_ARE_CIS: Attagene CIS-FACTORIAL HepG2 Assay for human Nuclear Factor Erythroid 2 Related Factor 2 (NFR2) response to Antioxidant Response Elements (ARE) (AID 2282992).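 For AC50: reporter mRNA level measured by RT-PCR and capillary electrophoresis fluorescence.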 The settings on record: HepG2 Attagene ARE/NRF2 reporter, transcription factor activity; actives raise or lower the signal. In short, it runs like this:
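Cis-factorial assay: transfected HepG2 reporter library, 24 h dosing, mRNA readout via RT-PCR/CE; DMSO-referenced bidirectional analysis.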

Assay [4] can be described thus: ATG_Oct_MLP_CIS: Attagene CIS-FACTORIAL HepG2 Assay for human Octamer-Binding Transcription Factor (Oct) (AID 2282993). The settings on record: HepG2 Attagene cis-factorial Oct reporter, mRNA; actives raise or lower the signal. In short, it runs like this:
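Using HepG2 cells bearing transfected cis-reporter constructs, mRNA induction was read after 24 h by fluorescent RT-PCR and capillary electrophoresis, with DMSO defining baseline for gain- or loss-of-signal fits.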

A short description of assay [5]: BSK_3C_TissueFactor: BioMAP Diversity Plus: 3C Assay for Tissue Factor Biomarker Activity (AID 2282997). The settings on record: BioMAP 3C HUVEC, tissue factor biomarker readout; actives raise or lower the signal. In short, it runs like this:
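Values derive from bidirectional curve fitting against DMSO of Tissue Factor ELISA signals, taken 24 h after dosing primary human umbilical vein endothelial cells.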

A short description of assay [6]: BSK_3C_uPAR: BioMAP Diversity Plus: 3C Assay for Urokinase-type plasminogen activator receptor (uPAR) Biomarker Activity (AID 2282998). To be noted: BioMAP 3C HUVEC, uPAR biomarker ELISA; actives raise or lower the signal. In short, it runs like this:
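In this endothelial cell-based assay, human umbilical vein primary cells were treated with chemicals and harvested at 24 h. uPAR was quantified using ELISA, with gains or losses fitted relative to DMSO controls.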
A general note: In an ELISA, binding on a coated surface is turned into a signal by an enzyme label.

A short description of assay [7]: BSK_3C_VCAM1: BioMAP Diversity Plus: 3C Assay for Vascular cell adhesion molecule 1 (VCAM1) Biomarker Activity (AID 2282999). The settings on record: BioMAP 3C HUVEC, VCAM1 ELISA, cytokine-stimulated; actives raise or lower the signal. In short, it runs like this: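 Endothelial cells from human umbilical vein are treated with test chemical. At 24 h, VCAM-1 is measured by ELISA, and responses in either direction are fitted relative to DMSO.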

Assay [8] can be described thus: BSK_4H_Eotaxin3: BioMAP Diversity Plus: 4H Assay for Eotaxin 3 Biomarker Activity (AID 2283000).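 Note: CCL26 protein level quantified by ELISA in parallel with SRB cytotoxicity check.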 To be noted: primary human endothelial cells (HUVEC); actives raise or lower the signal. In short, it runs like this: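 Endothelial primary cells (human umbilical vein) exposed to compound for 24 h. ELISA detection of Eotaxin-3.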
Read-out in assay [9]: Intercellular Adhesion Molecule 1 (ICAM1), ICAM1 (gene 3383)
Kind of assay: BSK_3C_ICAM1: BioMAP Diversity Plus: 3C Assay for Intercellular Adhesion Molecule 1 (ICAM1) Biomarker Activity (AID 2283003). The settings on record: primary human endothelial cells (HUVEC); actives raise or lower the signal. An outline of the steps: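 Human vascular endothelial primary cells, 3C conditions, 24 h treatment. ICAM-1 by ELISA.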

Assay [10] in a line: BSK_3C_Proliferation: Cell Proliferation Assessment in the BioMAP Diversity Plus: 3C Assay (AID 2283006). To be noted: primary human endothelial cells (HUVEC). In short, it runs like this:
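Proliferation of human vascular endothelial primary cells after 48 h dosing, quantified as SRB-stained protein at 560 nm relative to DMSO.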

For assay [11], the target named is Peroxisome proliferator-activated receptor gamma (Homo sapiens) (UniProt P37231). The assay can be described thus: ATG_PPARg_TRANS: Attagene TRANS-FACTORIAL HepG2 Assay for human Peroxisome Proliferator-activated Receptor-gamma (PPARg) (AID 2283007; active = hit-call score of the fitted dose curve at least 0.9, where 1 is the maximum). In short, it runs like this:
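Chimeric NR-Gal4 transactivation is measured in transiently transfected HepG2 cells by reporter mRNA induction at 24 h. Detection uses RT-PCR with fluorescent labelling and capillary electrophoresis; DMSO defines baseline.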

Assay [12] is described as follows: ATG_NF_kB_CIS: Attagene CIS-FACTORIAL HepG2 Assay for human Nuclear Factor Kappa B (NF-kB) (AID 2282991). To be noted: HepG2 Attagene cis-factorial NF-kB reporter mRNA; actives raise or lower the signal. In short, it runs like this:
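DMSO served as negative control and baseline for bidirectional curve fitting. Transiently transfected HepG2 cells were dosed for 24 h, then reporter transcripts were measured by RT-PCR with capillary electrophoresis detection.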

Assay [13] concerns the target Cellular tumor antigen p53 (Homo sapiens) (UniProt P04637). Kind of assay: ATG_p53_CIS: Attagene CIS-FACTORIAL HepG2 Assay for human p53 Transcription Factor (AID 2282994). The settings on record: HepG2 p53 cis-element reporter, Attagene mRNA; actives raise or lower the signal. In short, it runs like this:
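Using HepG2 hepatoma cells carrying cis-acting multiplexed reporters, mRNA induction is detected after a 24 h exposure. Gain- and loss-of-signal responses are fitted relative to DMSO-treated cells.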

Assay [14] addresses human Peroxisome Proliferator-activated Receptor alpha (PPARa), PPARA (gene 5465) (UniProt Q07869). Kind of assay: ATG_PPARa_TRANS: Attagene TRANS-FACTORIAL HepG2 Assay for human Peroxisome Proliferator-activated Receptor alpha (PPARa) (AID 2283001; active = hit-call score of the fitted dose curve at least 0.9, where 1 is the maximum;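 for AC50: potency for gain of reporter signal over DMSO so agonist or activator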). An outline of the steps: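 Reporter transcripts from GAL4-UAS units in transfected HepG2 were quantified 24 h after dosing. Detection used reverse transcription, PCR, fluorescent primer extension and capillary electrophoresis, with DMSO as baseline.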

The target in assay [15] is human Peroxisome Proliferator-activated Receptor delta (PPARd), PPARD (gene 5467) (UniProt Q03181). The assay can be described thus: ATG_PPARd_TRANS: Attagene TRANS-FACTORIAL HepG2 Assay for human Peroxisome Proliferator-activated Receptor delta (PPARd) (AID 2283002; active = hit-call score of the fitted dose curve at least 0.9, where 1 is the maximum). In short, it runs like this:
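Transient HepG2 transfection (multiple GAL4-UAS RTUs, chimeric receptor-Gal4); 24 h dosing; total RNA → oligo(dT) RT → PCR → 6-FAM primer extension → HpaI cut → CE. Positive direction vs DMSO.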

Assay [16] addresses human Retinoic Acid Receptor beta (RARb), RARB (gene 5915) (UniProt P10826). Kind of assay: ATG_RARb_TRANS: Attagene TRANS-FACTORIAL HepG2 Assay for human Retinoic Acid Receptor beta (AID 2283004; active = hit-call score of the fitted dose curve at least 0.9, where 1 is the maximum). In short, it runs like this: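 HepG2, transient MRTU transfection, NR–Gal4 chimera, 24 h treatment; RT-PCR plus CE fluorescence detection of reporter mRNA; gain of signal vs DMSO.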

Assay [17] has as its target Retinoic acid receptor alpha (Homo sapiens) (UniProt P10276). Kind of assay: ATG_RARa_TRANS: Attagene TRANS-FACTORIAL HepG2 Assay for human Retinoic Acid Receptor alpha (RARa) (AID 2283005; active = hit-call score of the fitted dose curve at least 0.9, where 1 is the maximum). In short, it runs like this:
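Reporter transcripts, measured by RT-PCR with fluorescent labeling and capillary electrophoresis after 24 h dosing, reflect activity of an exogenous human RARa–GAL4 fusion in transiently transfected HepG2. Fitted for increase relative to DMSO.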

The target of assay [18] is Nuclear receptor subfamily 1 group I member 2 (Homo sapiens) (UniProt O75469). The assay can be described thus: ATG_PXR_TRANS: Attagene TRANS-FACTORIAL HepG2 Assay for human Pregnane X Receptor (PXR) (AID 2283008; active = hit-call score of the fitted dose curve at least 0.9, where 1 is the maximum). In short, it runs like this: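 Fluorescence intensity of FAM-labelled, HpaI-digested reporter amplicons, separated by capillary electrophoresis, quantifies induction. HepG2 cells with PXR-Gal4 trans-reporter system were exposed 24 h; DMSO defines baseline.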
Nuclear receptor subfamily 1 group I member 2 (Homo sapiens), sequence (O75469 whole entry, looked up, the tested form may be a part): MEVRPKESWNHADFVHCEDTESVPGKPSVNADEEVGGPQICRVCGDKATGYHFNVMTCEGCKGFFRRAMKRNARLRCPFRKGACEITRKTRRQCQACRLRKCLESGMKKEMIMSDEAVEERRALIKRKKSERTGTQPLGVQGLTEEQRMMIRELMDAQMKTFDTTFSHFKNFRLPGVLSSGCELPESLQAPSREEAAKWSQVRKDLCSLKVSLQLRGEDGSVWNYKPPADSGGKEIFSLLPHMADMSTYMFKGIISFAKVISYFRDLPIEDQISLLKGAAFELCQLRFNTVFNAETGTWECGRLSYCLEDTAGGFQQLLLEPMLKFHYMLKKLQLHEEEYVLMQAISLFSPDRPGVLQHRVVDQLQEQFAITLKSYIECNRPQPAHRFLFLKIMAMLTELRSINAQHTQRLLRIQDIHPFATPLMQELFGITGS

In assay [19] the target is human Retinoic Acid Receptor gamma (RARg), RARG (gene 5916) (UniProt P13631). The assay can be described thus: ATG_RARg_TRANS: Attagene TRANS-FACTORIAL HepG2 Assay for human Retinoic Acid Receptor gamma (RARg) (AID 2283009; active = hit-call score of the fitted dose curve at least 0.9, where 1 is the maximum). In short, it runs like this: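 HepG2, RARg-GAL4 TRANS system, 24 h exposure; reporter mRNA by RT-PCR + CE fluorescence; increase over DMSO.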
human Retinoic Acid Receptor gamma (RARg), RARG (gene 5916), sequence (P13631 whole entry, looked up, the tested form may be a part): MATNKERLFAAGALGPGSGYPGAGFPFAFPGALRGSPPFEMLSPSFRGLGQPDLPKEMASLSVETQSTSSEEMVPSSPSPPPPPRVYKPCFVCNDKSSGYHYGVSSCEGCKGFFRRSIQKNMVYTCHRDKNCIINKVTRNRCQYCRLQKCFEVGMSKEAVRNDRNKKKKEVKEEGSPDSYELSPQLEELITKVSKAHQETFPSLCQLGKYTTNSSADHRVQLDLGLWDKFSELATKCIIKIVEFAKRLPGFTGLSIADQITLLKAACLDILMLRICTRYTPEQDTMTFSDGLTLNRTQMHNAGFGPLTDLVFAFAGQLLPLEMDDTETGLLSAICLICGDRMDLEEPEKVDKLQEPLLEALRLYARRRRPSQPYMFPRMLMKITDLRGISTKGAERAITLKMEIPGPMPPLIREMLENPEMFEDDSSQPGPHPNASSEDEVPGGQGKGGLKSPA
The target of assay [20] is human RAR-related Orphan Receptor beta (RORb), RORB (gene 6096) (UniProt Q92753). The assay can be described thus: ATG_RORb_TRANS: Attagene TRANS-FACTORIAL HepG2 Assay for human RAR-related Orphan Receptor beta (RORb) (AID 2283010; active = hit-call score of the fitted dose curve at least 0.9, where 1 is the maximum). An outline of the steps: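 In this TRANS-format test, human HepG2 cells express chimeric NR-Gal4 fusion proteins driving GAL4-UAS reporters. After 24 h dosing, reporter transcripts are measured by fluorescent RT-PCR/capillary electrophoresis, with DMSO as negative control.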
human RAR-related Orphan Receptor beta (RORb), RORB (gene 6096), sequence (Q92753 whole entry, looked up, the tested form may be a part): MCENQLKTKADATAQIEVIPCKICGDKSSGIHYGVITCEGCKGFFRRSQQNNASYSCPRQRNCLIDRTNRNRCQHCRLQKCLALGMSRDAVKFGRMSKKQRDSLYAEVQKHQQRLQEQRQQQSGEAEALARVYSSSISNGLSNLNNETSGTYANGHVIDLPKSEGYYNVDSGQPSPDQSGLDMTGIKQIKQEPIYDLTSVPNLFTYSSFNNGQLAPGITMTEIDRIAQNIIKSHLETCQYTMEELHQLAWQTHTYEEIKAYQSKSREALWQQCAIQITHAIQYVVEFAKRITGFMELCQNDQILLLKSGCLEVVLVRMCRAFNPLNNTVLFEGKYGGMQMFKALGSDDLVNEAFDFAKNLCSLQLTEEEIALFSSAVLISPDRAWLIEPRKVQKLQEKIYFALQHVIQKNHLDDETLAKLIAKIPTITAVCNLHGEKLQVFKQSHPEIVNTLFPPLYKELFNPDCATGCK

Retinoic acid receptor alpha (Homo sapiens), sequence (P10276 whole entry, looked up, the tested form may be a part): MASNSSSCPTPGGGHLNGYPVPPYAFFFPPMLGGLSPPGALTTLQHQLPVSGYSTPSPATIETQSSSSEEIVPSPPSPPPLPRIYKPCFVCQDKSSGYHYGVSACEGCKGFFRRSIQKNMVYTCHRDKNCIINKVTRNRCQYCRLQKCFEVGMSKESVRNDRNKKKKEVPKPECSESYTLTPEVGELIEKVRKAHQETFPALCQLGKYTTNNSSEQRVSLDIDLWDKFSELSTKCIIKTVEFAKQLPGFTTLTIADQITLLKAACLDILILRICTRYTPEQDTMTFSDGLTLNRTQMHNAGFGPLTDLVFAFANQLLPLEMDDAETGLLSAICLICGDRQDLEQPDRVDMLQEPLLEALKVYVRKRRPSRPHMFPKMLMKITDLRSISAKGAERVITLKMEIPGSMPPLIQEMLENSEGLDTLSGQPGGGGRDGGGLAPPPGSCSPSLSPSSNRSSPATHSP
human Retinoic Acid Receptor beta (RARb), RARB (gene 5915), sequence (P10826 whole entry, looked up, the tested form may be a part): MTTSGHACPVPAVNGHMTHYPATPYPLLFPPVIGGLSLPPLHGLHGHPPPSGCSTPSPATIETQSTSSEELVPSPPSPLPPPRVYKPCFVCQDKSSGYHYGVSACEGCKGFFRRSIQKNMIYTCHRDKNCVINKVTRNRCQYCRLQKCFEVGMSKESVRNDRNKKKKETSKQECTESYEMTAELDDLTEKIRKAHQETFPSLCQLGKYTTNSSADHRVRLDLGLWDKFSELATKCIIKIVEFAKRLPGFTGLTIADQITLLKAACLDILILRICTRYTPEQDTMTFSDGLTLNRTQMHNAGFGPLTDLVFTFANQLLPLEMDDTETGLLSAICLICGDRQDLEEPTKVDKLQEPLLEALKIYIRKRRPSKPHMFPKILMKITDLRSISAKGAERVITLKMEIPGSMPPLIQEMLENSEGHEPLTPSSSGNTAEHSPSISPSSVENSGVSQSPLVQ
Myc proto-oncogene protein (Homo sapiens), sequence (P01106 whole entry, looked up): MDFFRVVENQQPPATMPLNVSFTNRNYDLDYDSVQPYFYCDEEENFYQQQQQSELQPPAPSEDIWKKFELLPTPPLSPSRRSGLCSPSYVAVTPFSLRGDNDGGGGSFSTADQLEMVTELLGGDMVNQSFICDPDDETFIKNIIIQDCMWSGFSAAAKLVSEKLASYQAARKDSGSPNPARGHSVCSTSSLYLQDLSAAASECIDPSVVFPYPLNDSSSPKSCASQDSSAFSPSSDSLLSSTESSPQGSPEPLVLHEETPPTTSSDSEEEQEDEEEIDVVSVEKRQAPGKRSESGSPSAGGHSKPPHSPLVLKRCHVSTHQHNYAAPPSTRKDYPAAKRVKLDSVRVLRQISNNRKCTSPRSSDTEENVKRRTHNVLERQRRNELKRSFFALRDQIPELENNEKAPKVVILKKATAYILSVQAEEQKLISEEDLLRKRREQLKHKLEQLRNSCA
Cellular tumor antigen p53 (Homo sapiens), sequence (P04637 whole entry, looked up): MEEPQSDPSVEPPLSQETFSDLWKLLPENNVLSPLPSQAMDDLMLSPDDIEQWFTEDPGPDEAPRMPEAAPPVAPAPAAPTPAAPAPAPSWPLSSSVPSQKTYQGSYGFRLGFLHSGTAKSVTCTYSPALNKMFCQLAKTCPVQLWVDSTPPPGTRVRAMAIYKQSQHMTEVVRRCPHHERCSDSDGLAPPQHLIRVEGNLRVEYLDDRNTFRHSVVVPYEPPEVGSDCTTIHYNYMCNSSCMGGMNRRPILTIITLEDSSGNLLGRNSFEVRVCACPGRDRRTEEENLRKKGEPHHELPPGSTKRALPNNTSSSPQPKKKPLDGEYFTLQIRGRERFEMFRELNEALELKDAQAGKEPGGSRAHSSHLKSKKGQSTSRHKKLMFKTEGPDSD
Peroxisome proliferator-activated receptor gamma (Homo sapiens), sequence (P37231 whole entry, looked up, the tested form may be a part): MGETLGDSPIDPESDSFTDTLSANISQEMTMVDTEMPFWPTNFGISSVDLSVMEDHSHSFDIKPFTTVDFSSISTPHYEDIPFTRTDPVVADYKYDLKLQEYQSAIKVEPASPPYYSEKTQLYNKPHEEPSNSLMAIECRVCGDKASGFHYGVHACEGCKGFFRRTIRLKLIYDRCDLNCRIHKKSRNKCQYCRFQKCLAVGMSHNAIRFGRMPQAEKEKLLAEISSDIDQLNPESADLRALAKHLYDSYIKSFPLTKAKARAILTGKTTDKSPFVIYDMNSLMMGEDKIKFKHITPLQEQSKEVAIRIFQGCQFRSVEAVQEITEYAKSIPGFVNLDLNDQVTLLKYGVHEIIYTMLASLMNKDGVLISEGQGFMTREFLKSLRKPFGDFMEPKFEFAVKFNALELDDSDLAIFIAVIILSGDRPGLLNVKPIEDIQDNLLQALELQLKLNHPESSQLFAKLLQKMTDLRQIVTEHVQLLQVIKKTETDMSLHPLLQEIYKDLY
human Peroxisome Proliferator-activated Receptor alpha (PPARa), PPARA (gene 5465), sequence (Q07869 whole entry, looked up, the tested form may be a part): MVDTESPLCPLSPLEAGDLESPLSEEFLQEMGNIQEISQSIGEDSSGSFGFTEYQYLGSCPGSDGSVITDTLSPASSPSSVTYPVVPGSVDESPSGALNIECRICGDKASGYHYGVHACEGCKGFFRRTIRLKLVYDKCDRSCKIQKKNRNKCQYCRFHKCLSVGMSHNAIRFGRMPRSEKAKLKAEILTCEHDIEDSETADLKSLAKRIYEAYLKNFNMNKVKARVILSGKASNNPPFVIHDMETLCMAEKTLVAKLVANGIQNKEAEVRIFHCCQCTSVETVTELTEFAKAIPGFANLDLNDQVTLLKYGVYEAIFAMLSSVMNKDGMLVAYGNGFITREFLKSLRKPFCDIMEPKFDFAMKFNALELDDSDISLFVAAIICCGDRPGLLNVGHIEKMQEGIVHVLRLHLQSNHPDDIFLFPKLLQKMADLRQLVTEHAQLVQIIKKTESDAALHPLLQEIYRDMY
human Peroxisome Proliferator-activated Receptor delta (PPARd), PPARD (gene 5467), sequence (Q03181 whole entry, looked up, the tested form may be a part): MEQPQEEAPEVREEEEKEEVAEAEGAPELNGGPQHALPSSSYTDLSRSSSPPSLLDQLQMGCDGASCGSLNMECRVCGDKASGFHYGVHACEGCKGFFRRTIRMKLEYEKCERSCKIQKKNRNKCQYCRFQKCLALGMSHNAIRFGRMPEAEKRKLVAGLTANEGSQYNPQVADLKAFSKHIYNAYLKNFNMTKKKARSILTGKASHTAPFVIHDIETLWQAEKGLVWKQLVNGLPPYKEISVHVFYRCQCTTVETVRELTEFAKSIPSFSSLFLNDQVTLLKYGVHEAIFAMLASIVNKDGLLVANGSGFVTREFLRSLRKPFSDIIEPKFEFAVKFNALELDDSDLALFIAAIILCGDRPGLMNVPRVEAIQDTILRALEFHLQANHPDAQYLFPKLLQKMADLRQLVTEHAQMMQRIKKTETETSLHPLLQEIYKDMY

Regarding `CN(C)c1nc(=O)n(C2CCCCC2)c(=O)n1C`, the outcome in assay [1], in assay [2], in [3], in assay [4], in assay [5] and in [6] was inactive. The outcome in [7], in assay [8], in assay [9], in assay [10] and in assay [11] was inactive.
Regarding `OCC(O)CO`, the compound was called inactive in [1], in [2], in assay [12], in [3], in [4] and in [13]. The result in assay [15], in assay [16], in [17], in assay [11], in assay [18] and in assay [19] was inactive. For the same compound, the concentration at half-maximal activity (AC50) in [14] was 36.7 µM (active); in assay [11], 50 µM (active).
Regarding `CC(C)(O)C(=O)Nc1ccc([N+](=O)[O-])c(C(F)(F)F)c1`, the result in assay [1], in [2], in assay [3], in assay [4], in assay [13] and in [5] was inactive. In addition, the outcome in assay [6], in [7], in [8], in [14], in assay [9] and in [10] was inactive. Besides, the compound was called inactive in assay [18], in assay [19] and in assay [20]. Also, the half-maximal activity concentration (AC50) in assay [3] is 45.1 µM (active) and 15.9 µM (active) and 54.5 µM (active); in assay [4], 38.9 µM (active); in assay [18] it was 21.2 µM (active).
With `COc1ccc(O)c(C(C)(C)C)c1`, the compound was called inactive in assay [1], in assay [2], in assay [13], in [5], in assay [6] and in [7]. In addition, the result in assay [8], in [14], in [9], in [16], in assay [17] and in [10] was inactive. Besides, the outcome in assay [11] and in assay [19] was inactive. In addition, the half-maximal activity concentration (AC50) was 39 µM (active) in assay [3], 143 µM (active) in assay [4] and 4.55 µM (active) in assay [18].
As for `Cc1cc(-c2ccc(N)c(C)c2)ccc1N`, the compound was classed as inactive in [1], in [2], in assay [3], in [4], in assay [13] and in assay [5]. Moreover, the outcome in assay [6], in [7], in assay [8], in assay [14], in [9] and in [16] was inactive. Further, the compound was classed as inactive in assay [17], in assay [10], in assay [11], in [18] and in assay [19]. Further, the AC50 in [13] and in [11] was 100 µM (active) throughout.

By AC50 is commonly meant the concentration at which the activity in the assay is half-maximal.
